The record followed here is the supplement of paper PMC6555819.

Holding throughout (test): PBM binding z-score (relative to random genomic background probes); higher = stronger binding; sequences stand for … in GC…GCGATTGACAGCGTAGAATGAAGG
The subject of experiment [1] is FXR:RXRa (NR concentration 270 nM, RXRa partner concentration 90 nM). A digest of the protocol:
(§1)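 On custom Agilent 4×180K arrays, double-stranded probes with 34-nt variable regions carried direct-repeat seeds, single-nucleotide variants, half-site ablations or random human genomic background. Ligand-free nuclear receptor dimers were applied for 1 h, and binding was read with antibodies against each partner (one per run). Binding z-scores come from regression-normalized fluorescence, with the random background probes as reference.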

Experiment [2] deals with LXRa:RXRa (NR concentration 270 nM, RXRa partner concentration 90 nM). The method, boiled down: as §1
For experiment [3], the system named is LXRa homodimer (NR concentration 270 nM). A digest of the protocol:
as §1

Experiment [4] concerns LXRb:RXRa (NR concentration 270 nM, RXRa partner concentration 90 nM). The method, boiled down: as §1
The subject of experiment [5] is LXRb homodimer (NR concentration 270 nM). A digest of the protocol: as §1
The test system of experiment [6] is PPARa:RXRa (NR concentration 270 nM, RXRa partner concentration 90 nM). The method, boiled down:
as §1

In experiment [7] the test system is PPARg:RXRa (NR concentration 180 nM, RXRa partner concentration 90 nM). The method, boiled down: as §1
Experiment [8] has as its system PPARg:RXRa 270nM:90nM, anti-RXR (NR concentration 270 nM, RXRa partner concentration 90 nM). The method, boiled down:
as §1

In experiment [9] the test system is PPARg:RXRa 30nM:10nM, anti-RXR (NR concentration 30 nM, RXRa partner concentration 10 nM). The method, boiled down:
as §1

Experiment [10] concerns PPARg:RXRa 90nM:30nM, anti-RXR (NR concentration 90 nM, RXRa partner concentration 30 nM). A digest of the protocol: as §1
Experiment [11] deals with PPARg:RXRa DBDmut IVT, anti-RXR (DBD mutation: RXRa K156A/R161A, NR concentration 270 nM, RXRa partner concentration 90 nM). A digest of the protocol:
as §1

The subject of experiment [12] is PPARg:RXRa IVT, anti-PPARg (NR concentration 270 nM, RXRa partner concentration 90 nM). A digest of the protocol: as §1
In experiment [13] the test system is PPARg DBDmut:RXRa IVT, anti-PPARg (DBD mutation: PPARg1 K132A/R137A, NR concentration 270 nM, RXRa partner concentration 90 nM). The method, boiled down: as §1
Experiment [14] has as its system PPARg DBDmut IVT, anti-PPARg (DBD mutation: PPARg1 K132A/R137A, NR concentration 270 nM). The method, boiled down: as §1
In experiment [15] the test system is PPARg homodimer (NR concentration 180 nM). The method, boiled down:
as §1

The subject of experiment [16] is PXR:RXRa (NR concentration 270 nM, RXRa partner concentration 90 nM). A digest of the protocol: as §1
For experiment [17], the system named is PXR homodimer (NR concentration 270 nM). The method, boiled down: as §1
Experiment [18] relates to RARa:RXR (NR concentration 270 nM, RXRa partner concentration 90 nM). The method, boiled down:
as §1

The subject of experiment [19] is RARa homodimer (NR concentration 270 nM). A digest of the protocol:
as §1

Experiment [20] has as its system RARb:RXRa (NR concentration 270 nM, RXRa partner concentration 90 nM). The method, boiled down: as §1

As for TCGAGTAGGTTAGGGGCATTTAGAATGGCGTCGA, the PBM binding z-score in experiment [1] is 0.425; in [2] it was 0.611; in experiment [3], -0.123; in experiment [4], 0.871; in experiment [5], 0.134; in [6] it was 1.37. For the same sequence, the PBM binding z-score amounted to 0.729 in experiment [7]; 2.07 in experiment [8]; 1.37 in experiment [9]; 1.68 in [10]; 2.14 in experiment [11]; 1.43 in experiment [12]. The PBM binding z-score in experiment [13] was -0.441; in experiment [14], -0.569; in experiment [15] it was 0.734; in experiment [16], 0.534; in [17] it was 0.61; in [18], 0.611. The results for the PBM binding z-score in experiment [19] and in experiment [20] were 0.362 and 0.962, respectively.

As to TCTAGCAGGCCAGAGGGACACTCAAGAGGTACGG, the PBM binding z-score in [1] is -0.341; in experiment [2], -0.607; in experiment [3], -1.2; in experiment [4], -0.951; in experiment [5] it was -1.48; in experiment [6] it was -0.201. The PBM binding z-score in [7] is 0.823; in experiment [8], 1.13; in [9], 1.39; in [10] it was 1.15; in [11] it was 0.376; in experiment [12] it was -0.183. In addition, the PBM binding z-score is -1.54 in experiment [13]; -1.73 in experiment [14]; -1.07 in experiment [15]; -0.803 in [16]; -0.661 in experiment [17]; -1.02 in experiment [18]. For the same sequence, the PBM binding z-score in [19] was -0.883; in experiment [20], 0.0919.

Turning to AGAATGAGGTTATTAAGATCGGGGAATTGCGGTC, the PBM binding z-score came out at 1.39 in experiment [1]; 1.31 in experiment [2]; 0.0422 in experiment [3]; 1.14 in [4]; 0.139 in experiment [5]; 2.39 in [6]. For the same sequence, the PBM binding z-score in [7] stood at 0.982; in experiment [8], 1.43; in experiment [9], 0.253; in [10], 0.888; in [11] it was 2.65; in experiment [12], 2.39. Also, the PBM binding z-score was 0.666 in experiment [13]; -0.0579 in [14]; 0.639 in [15]; 1.23 in experiment [16]; 0.366 in [17]; 1.26 in experiment [18]. In addition, the PBM binding z-score in experiment [19] turned out to be 0.527; in [20], 1.37.

As to TTACCAAGGTGAGCTTAGGTCGTTGATCCAACTC, the PBM binding z-score in [1] was 0.558; in experiment [2], 0.409; in experiment [3], -0.684; in experiment [4], 0.122; in experiment [5] it was -1.23; in experiment [6], 1.05. Also, the PBM binding z-score in [7] is -0.0698; in experiment [8], 0.725; in experiment [9], -0.0893; in experiment [10] it was 0.244; in experiment [11], 1.61; in experiment [12] it was 1.67. Further, the PBM binding z-score in experiment [13] is -0.375; in experiment [14] it was -0.536; in experiment [15], -0.601; in [16], 1.62; in experiment [17], -0.264; in experiment [18], 0.665. Besides, the PBM binding z-score was -0.83 in experiment [19] and 1.36 in experiment [20].

Consider CGTCAAAGTTCAAGTAAGGTAACGTAAAGCACGC, for which the PBM binding z-score came out at 6.99 in experiment [1]; 6.43 in experiment [2]; 4.16 in experiment [3]; 4.1 in [4]; 1.85 in experiment [5]; 5.15 in experiment [6]. The PBM binding z-score in [7] came to 5.02; in experiment [8], 5.63; in experiment [9], 2.56; in [10], 4.25; in experiment [11], 0.544; in [12] it was 2.41. Moreover, the PBM binding z-score was 0.93 in experiment [13]; 0.765 in [14]; 3.47 in experiment [15]; 5.21 in experiment [16]; 3.9 in [17]; 4.3 in experiment [18]. Moreover, the PBM binding z-score in experiment [19] amounted to 1.99; in [20], 5.29.

For CGAACTAGGTCATTTACAGGACAGTGAATAGTAA, the PBM binding z-score in experiment [1] was determined as 4.33; in experiment [2] it was 3.3; in experiment [3], 1.29; in experiment [4], 2.69; in [5], 0.887; in experiment [6], 4.56. Further, the PBM binding z-score in experiment [7] was determined as 6.79; in [8], 6.09; in experiment [9] it was 3.53; in experiment [10], 5.66; in experiment [11], 8.11; in experiment [12], 8.23. The PBM binding z-score in [13] stood at 5.73; in experiment [14] it was 3.57; in experiment [15], 2.35; in experiment [16], 1.74; in experiment [17] it was 0.63; in experiment [18] it was 2.39. Further, the PBM binding z-score in [19] was found to be 0.283; in experiment [20] it was 3.39.
